Molecules are shown by their SMILES. A number with no mark means an inactive call. Where a call stands in place of a potency, no number is given. Calls of active or inactive are those of the source. The call rests on the fitted dose curve; in most records, active means well fitted activation curve with a large enough effect; inconclusive means small, poorly fitted or top-dose-only effect; inactive means no such curve, though single readings can be large or run the other way.

Chain of Cytochrome P450 3A4 (Homo sapiens) (P08684 whole entry, looked up): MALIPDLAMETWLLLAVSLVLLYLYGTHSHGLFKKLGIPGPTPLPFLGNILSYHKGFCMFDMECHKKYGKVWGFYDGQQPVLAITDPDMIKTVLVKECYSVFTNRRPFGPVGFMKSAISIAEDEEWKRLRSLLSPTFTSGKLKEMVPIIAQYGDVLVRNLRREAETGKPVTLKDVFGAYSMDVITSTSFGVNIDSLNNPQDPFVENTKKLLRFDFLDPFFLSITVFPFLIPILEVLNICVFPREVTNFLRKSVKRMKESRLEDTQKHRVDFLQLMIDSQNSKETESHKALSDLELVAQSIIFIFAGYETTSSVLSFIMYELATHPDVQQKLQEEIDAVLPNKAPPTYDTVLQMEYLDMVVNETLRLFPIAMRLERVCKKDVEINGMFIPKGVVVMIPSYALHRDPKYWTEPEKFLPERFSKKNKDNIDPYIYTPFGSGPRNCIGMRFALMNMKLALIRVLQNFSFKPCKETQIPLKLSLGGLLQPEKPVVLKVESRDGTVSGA

The test has as its target Cytochrome P450 3A4 (Homo sapiens) (UniProt P08684). Description: qHTS Assay for Activators of Cytochrome P450 3A4 (AID 885). Further: nearly all actives have a fitted effect of over 65% in size. The following applies: recombinant CYP3A4, Luciferin-PPXE luminescence, 60 min; series mostly up to 57.1 µM. In short, it runs like this:
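Signal was normalized against complete inhibition by 57 uM ketoconazole. The reaction used 20nM CYP3A4 with 25uM Luciferin-PPXE, 10-min compound preincubation and a 60-min NADPH-supported step at RT.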
For orientation: qHTS replaces the single test concentration by a dilution series.
Consider `COC(=O)c1cccc(C23CC4(C2)[C@H](CN(Cc2ccc(-c5ccccc5)cc2)[C@@H]4c2ccccc2)C3c2ccccc2)c1` (stereo not given in full), for which the Potency entry was “inactive”. In the case of `CO[C@@H]1/C=C\CC(=O)N[C@@H](C)C(=O)OC[C@@H](OC)[C@H](C)/C=C\CC(=O)OC[C@H]1C`, the activity change, positive = activation is -36.7% [at 11.4 µM]. As to `COC(=O)c1ccc(C23CC4(C2)[C@H](CN(C)[C@@H]4c2ccccc2)C3c2ccccc2)cc1` (stereo not given in full), the Potency result is “inactive”. As for `COC(=O)[C@@H]1C[C@@]2(O)[C@H](O)[C@H](O)[C@H](O)C[C@H]2N1CC(c1ccccc1)c1ccccc1`, the Potency entry is “inactive”. Take `COC(=O)[C@@H]1C[C@@]2(O)[C@H](O)[C@H](O)[C@H](O)C[C@H]2N1Cc1ccc(C(F)(F)F)cc1`: the Potency result was “inactive”.

Turning to `COC(=O)c1cccc(C23CC4(C2)[C@H](CN(Cc2ccc(C(F)(F)F)cc2)[C@@H]4c2ccccc2)C3c2ccc(C(F)(F)F)cc2)c1` (stereo not given in full), the Potency entry is “inactive”. Turning to `CC(C)=CCC/C(C)=C/CO/N=C1/C[C@@H](O)[C@@H](O)[C@@H]2[C@H]3C(=O)N(c4ccc(F)cc4F)C(=O)[C@@H]3CC[C@H]12`, the activity change, positive = activation is -35.2% [at 11.4 µM].

In the case of `COC(=O)[C@@H]1C[C@@]2(O)[C@H](O)[C@H](O)[C@H](O)C[C@H]2N1Cc1ccc(N2CCN(C)CC2)cc1`, the Potency result is “inactive”. The same measure, in the same setting: for `CCC1=C2CC[C@H]3C(=O)N(CC(=O)OC)C(=O)[C@H]3[C@H]2[C@@]2(C)C(=O)N(CC3CC3)C(=O)N2C1=O` the value was “inactive”; for `CCC1=C2CC[C@H]3C(=O)N(C)C(=O)[C@H]3[C@H]2[C@@]2(C)C(=O)N(CC(=O)OC)C(=O)N2C1=O`, “inactive”. With `C[C@H]1CC[C@H]2C(=O)N3[C@H](c4ccc(Br)cc4)[C@@H](C)CC[C@H]3C(=O)N2[C@@H]1c1ccc(Br)cc1`, the activity change, positive = activation was -43.1% [at 11.4 µM]. With `CC(=O)O[C@H]1C2=CO[C@H](C)[C@H]3[C@H]4C5=C([C@H](O)[C@H]6O[C@@H]6C5=O)[C@H](O[C@H]4C)[C@@]23C(=O)[C@H]2O[C@@H]21`, the activity change, positive = activation is -42.7% [at 11.4 µM]. As for `FC(F)(F)c1ccc(CN2C[C@@H]3C(c4ccc(Cl)nc4)C4(c5ccccc5)CC3(C4)[C@H]2c2ccccc2)cc1` (stereo not given in full), the Potency result was “inactive”. Turning to `CO[C@@H]1COC(=O)C/C=C\[C@@H](C)[C@@H]2C=C[C@H](O)[C@@H](COC(=O)CCC[C@H]1C)O2`, the activity change, positive = activation is -44.8% [at 11.4 µM]. With `CC(C)Cn1c(N)c(C(=O)COC(=O)c2cc(C(F)(F)F)nc3c(C(F)(F)F)cccc23)c(=O)n(C)c1=O`, the Potency entry was “inactive”. Take `Cn1c(=O)cc(N)n(Cc2ccccc2)c1=O`: the Potency entry was “inactive”. Regarding `CNC(=O)[C@@]1(C)C=C[C@@H](Cc2ccccc2)N1C(=O)OC`, the Potency result was “inactive”. In the case of `COc1ccc(O[C@H]2C=C[C@@H](c3ccccc3)O[C@H]2CO/N=C(/C)CCC(=O)OC[C@@H]2O[C@H](C#Cc3ccccc3)C=C[C@@H]2Oc2ccc(C)cc2)cc1`, the activity change, positive = activation was -52.7% [at 11.4 µM].

For the compound `COC(=O)C/C=C\[C@@H](C)[C@@H](/C=N\OC[C@@H](C)[C@H](OCc1ccccc1)C(C)C)OC`, the activity change, positive = activation was -33% [at 11.4 µM]. For `CCC1=C2CC[C@H]3C(=O)N(CC)C(=O)[C@H]3[C@H]2[C@@]2(C)C(=NCC(=O)OC)OC(=O)N2C1=O`, the Potency result was “inactive”. On the same count and under the same terms, as for `COC(=O)CN=C1OC(=O)N2C(=O)C3=C4C(C[C@H]5C(=O)N(c6ccccc6)C(=O)[C@H]5[C@H]4[C@@]12Cc1ccccc1)[C@H]1C(=O)N(c2ccccc2)C(=O)[C@H]1[C@H]3C` (stereo not given in full), the entry is “inactive”. With `O=C1[C@H]2[C@H]3[C@H](O)[C@H](O)C/C(=N/OC[C@@H](O)COCc4ccco4)[C@@H]3CC[C@@H]2C(=O)N1c1cccc(Oc2ccccc2)c1`, the activity change, positive = activation is -40.2% [at 11.4 µM]. In the case of `COC(=O)c1cccc(C23CC4(C2)[C@H](CN(Cc2ccc(C(F)(F)F)cc2)[C@@H]4c2ccccc2)C3c2ccc(Cl)nc2)c1` (stereo not given in full), the Potency entry was “inactive”. In the case of `CO[C@H]1COC(=O)C/C=C\[C@@H](C)[C@H](OC)COC(=O)CCC[C@@H]1C`, the activity change, positive = activation was -58.3% [at 11.4 µM]. Consider `Cn1c(N)c(C(=O)COC(=O)c2cc(C3CC3)nc3ccccc23)c(=O)n(C)c1=O`, for which the Potency entry was “inactive”. For `C#CCCCO/N=C1/C[C@@H](O)[C@@H](O)[C@@H]2[C@H]3C(=O)N(c4ccc(F)cc4F)C(=O)[C@@H]3CC[C@H]12`, the activity change, positive = activation was -60.2% [at 11.4 µM]. As to `CO[C@H]1COC(=O)[C@H](Cc2ccccc2)NC(=O)C/C=C\[C@@H](C)[C@H](OC)COC(=O)C/C=C\[C@@H]1C`, the activity change, positive = activation was -59.6% [at 11.4 µM].

In the case of `COC(=O)[C@@H]1C[C@@]2(O)[C@H](O)[C@H](O)[C@H](O)C[C@H]2N1Cc1c(F)cccc1Cl`, the Potency entry is “inactive”. In the case of `C#CCCCO/N=C1/C[C@@H](O)[C@@H](O)[C@@H]2[C@@H]3C(=O)N(CCC(=O)OCC)C(=O)[C@H]3CC[C@@H]12`, the activity change, positive = activation was -45.7% [at 11.4 µM]. The same measure, in the same setting: as for `O=C1[C@H]2[C@H]3[C@H](O)[C@H](O)C/C(=N/OCc4ccccc4)[C@H]3CC[C@@H]2C(=O)N1Cc1ccc2c(c1)OCO2`, the figure is -96.1% [at 11.4 µM]; as for `CC(C)CO/N=C1/C[C@@H](O)[C@@H](O)[C@@H]2[C@@H]3C(=O)N(Cc4ccc5c(c4)OCO5)C(=O)[C@H]3CC[C@@H]12`, -50.2% [at 11.4 µM]; as for `C/C(CCN1CCCc2nc(C)c(C)cc21)=N\O[C@@H](C)c1cc(-c2c(C)cc(C)cc2C)no1`, -56.9% [at 11.4 µM]. As for `COC(=O)N1CC=CC1(C)C(=O)NCc1ccc(C)o1` (stereo not given), the Potency entry was “inactive”. Turning to `N#Cc1ccc(C23CC4(C2)[C@H](CN(Cc2ccc(-c5ccccc5)cc2)[C@@H]4c2ccccc2)C3c2ccccc2)cc1` (stereo not given in full), the Potency result was “inactive”.

In the case of `COC(=O)N1[C@H](C)C=C[C@]1(Cc1ccccc1)C(=O)NCc1ccccn1`, the Potency result is “inactive”. For the compound `CC(C)CO/N=C1/C[C@@H](O)[C@@H](O)[C@@H]2[C@@H]3C(=O)N([C@@H](C)c4ccccc4)C(=O)[C@H]3CC[C@H]12`, the activity change, positive = activation was -46.1% [at 11.4 µM].

In the case of `Cc1nc(NC2CCCCC2)c2nc(-c3ccccc3)n(CCCN3CCOCC3)c2n1`, the Potency entry was “inactive”. Turning to `Cc1ccc(S(=O)(=O)N[C@H]2COC(=O)C/C=C\[C@H](C)[C@@H](NS(=O)(=O)c3ccc(C)cc3)COC(=O)C/C=C\[C@@H]2C)cc1`, the activity change, positive = activation was -90.7% [at 11.4 µM]. On the same count and under the same terms, as for `CC(C)=CCC/C(C)=C/CO/N=C1/C[C@@H](O)[C@@H](O)[C@@H]2[C@@H]3C(=O)N(C4CCCCC4)C(=O)[C@H]3CC[C@H]12`, the figure is -36.4% [at 11.4 µM].

Take `Cn1c(N)c(C(=O)COC(=O)c2cc(-c3ccccc3)nc3ccccc23)c(=O)n(Cc2ccccc2)c1=O`: the Potency result is “inactive”.
